# Test results from PubChem BioAssay AID624301 (The Scripps Research Institute Molecular Screening Center, 2012).
# Calls of active or inactive are those of the source.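 How the source made its calls: active means relative activity ratio in the reporter plus Dax-1 wells above 5 or under 0.1 at any tested dose; inactive means ratio stays between 0.1 and 5 at every dose.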
# Assay: DAX1 repression relief on CAT reporter, dose response, DAX1 inhibitor project, cell-based, CAT activity, absorbance, powder samples (AID 624301)
# Conditions: HEK293 Gal4-DAX1 CAT reporter, ELISA absorbance, CAT reporter alone; at 100 µM (top of the series)
row,Compound,"relative activity ratio, higher = derepression"
1,Cn1c(=O)n(C)c2cc(C(=O)Nc3ccc4c(c3)OCCO4)ccc21,0.59 (active)
2,Cn1c(=O)n(C)c2cc(C(=O)Nc3ccc4c(c3)OCO4)ccc21,0.92 (active)
